PubChem BioAssay (NCI)
The panel holds about 83,000 compounds, 20% with a hit somewhere; the sample as a whole holds those more often.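 Single-dose data. Exposure time 48 hours. Values below 10 considered active.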 The source made the active and inactive calls.

These compounds were tested on T-47D breast (assay: NCI-60 one-dose screen, 48 h (100 = growth as untreated, 0 = no growth, -100 = all killed)). Settings: 10 µM unless noted.
Experimental: Growth inhibition of the T-47D human tumor cell line is measured as a screen for anti-cancer activity. Cells are grown in 96 well plates and exposed to the test compound for 48 hours. Compounds are tested at a single concentration, which is 10^-5 M for most compounds. The reported endpoint is percent growth (GI% or GIPRCNT), where numbers from 0 - 100% represent growth inhibition, and numbers from -100% - 0 represent cell death. For example, a value of 40 represents 60% growth inhibition. A value of 0 means no net growth occurred over the course of the experiment. A value of -40 indicates 40% of cells at the beginning of the experiment died by the end of the experiment. A value of -100 means all cells are dead at the end of the experiment.
NCI-60 Human Tumor Cell Lines Screen was performed using the standard one-dose NCI protocol, which is described in more detail at https://dtp.cancer.gov/discovery_development/nci-60/default.htm.
Compounds with GIPRCNT values below 10 were considered active. Activity score was based on GIPRCNT using the following formula: […]
Score is 0 for GIPRCNT values of 100 or above, 50 for GIPRCNT values of 0, and 100 for GIPRCNT values of -100.
For `C=C1CCC2C3(C)COC(c4ccccc4Br)OC3CCC2(C)C1C/C=C1/C(=O)OCC1OC(C)=O` (stereo not given), the growth was -68.9% (active). For `CCc1ccc(C(c2ccc(CC)cc2)C(Cl)(Cl)CCl)cc1`, the growth was 77.6% (inactive). `C[C@@H]1CC[C@@H]2[C@@H]1[C@H](OC(=O)/C=C/c1ccccc1)[C@]1(c3ccccc3)C[C@@H](OC(=O)CO)[C@@]2(C)O1` was tested, and the growth was 89.5% (inactive). For `COc1cc(/C=N/N(C)C)ccc1O`, the growth was 94.4% (inactive). `COc1cc(OC)c(/C=C/c2cc[n+](C)c3ccccc23)c(OC)c1` was tested, and the growth was 9.89% (active). With `COc1ccc(/C=N\NC(=O)CN2CCN(c3cc4c(cc3F)c(=O)c(C(=O)N/N=C/c3ccc(OC)cc3)cn4C3CC3)CC2)cc1` the growth was 82.5% (inactive). With `CCN(CC)CC(C)Nc1ccc([N+](=O)[O-])c2sc3ccccc3c(=O)c12` (stereo not given) the growth was 31.2% (inactive). With `O=C1C2CC=CCC2C(=O)N1CNc1ccc(Cl)cc1` (stereo not given) the growth was 86.2% (inactive). `CCN1CCN(Cc2ccc(NC(=O)Nc3nc4ccc(Oc5ccnc(C(=O)NC)c5)cc4s3)cc2C(F)(F)F)CC1` was tested, and the growth was -27.9% (active). For `O=c1c2c3c(sc2n2c(CCl)nnc2n1Cc1ccccc1)CCCC3`, the growth was -69.9% (active). For `COc1ccc(Cl)cc1Nc1nc(C(F)(F)F)ccc1C(=O)N/N=C/c1cccnc1`, the growth was 46.9% (inactive). With `Cn1cc(-c2nc(-c3c[nH]c4ccccc34)cs2)c2cccnc21` the growth was 0.223% (active). With `CC/C=C\C[C@H](O)C/C=C1/C(=O)C=C[C@@H]1C/C=C\CCCC(=O)NC` the growth was -0.635% (active). With `N#Cc1c2c(nc3n[nH]c(N)c13)CCCC2` the growth was 98% (inactive). With `Cc1ccc(C2CC3c4ccccc4C2C2CCCCN32)cc1` (stereo not given) the growth was 83.6% (inactive). For `O=C(/C=C/c1cccc(Br)c1)c1ccccc1`, the growth was 52% (inactive). With `CC[n+]1ccc2c(c1)C(=O)c1nccc3c1c-2nc1ccccc13` the growth was 8.59% (active). In the case of `COc1cc(-c2c3c(nc4c2c(C)nn4-c2ccccc2)-c2ccccc2C(=O)C3=O)cc(OC)c1OC`, the growth is reported as 72.4% (inactive). With `COc1ccc(-c2cn3c(-c4ccc(OC)cc4)cnc3c(Oc3ccc4c(C)cc(=O)oc4c3)n2)cc1` the growth was 45.3% (inactive). For `CN(C)c1ccc(C2Nc3ccccc3-n3cccc32)cc1` (stereo not given), the growth was 55.6% (inactive). With `CN1CCN(Cc2ccc(NC(=O)c3cncc(C#Cc4cnc(N)c5cccnc45)c3)cc2C(F)(F)F)CC1` the growth was 26.2% (inactive). With `CC#CC#Cc1cccc(=O)o1` the growth was 59.9% (inactive). For `COc1nc2c(cc1S(=O)(=O)c1ccccc1)CCc1c-2cnn1Cc1ccccc1`, the growth was 16.3% (inactive). With `CC/C=C\C[C@H](O)C/C=C1/C(=O)C=C[C@@H]1C/C=C\CCCC(=O)NC(C)C` the growth was 11.4% (inactive). `COC1=CC(=O)C(OC)=C(OC)C1=O` was tested, and the growth was 97% (inactive). In the case of `COc1ccc(OCC(=O)Nc2ccc(-c3nc4ccccc4s3)cc2C)cc1`, the growth is reported as 30.4% (inactive). In the case of `O=C1C(=O)N(CCCCn2cc(CO)nn2)c2ccccc21`, the growth is reported as 98.7% (inactive). `C[C@@H]1CCC2=C(CCC[C@]2(C)C(=O)O)[C@@]1(C)CCc1ccoc1` was tested, and the growth was 94.9% (inactive). For `CN(C)CCOc1ccc(-c2nc3ccc(-c4nc5ccc(N6CCN(C)CC6)cc5[nH]4)cc3[nH]2)cc1`, the growth was 55.3% (inactive). For `Cc1csc2ccc(Cl)cc12`, the growth was 104% (inactive). In the case of `COc1ccc(/C=C/C(=O)c2c(O)c(C)c(O)c3c2OC2=CC(O)=C(C(C)=O)C(=O)[C@]23C)cc1`, the growth is reported as -17.1% (active). With `OCCNCCNc1c2ccccc2nc2ccccc12` the growth was 39.6% (inactive). In the case of `CC[C@H](Nc1nc(N)nc(C)c1C#N)c1nc2cccc(NCc3ccc(C(=O)NO)cc3)c2c(=O)n1-c1ccccc1`, the growth is reported as -8.21% (active). With `O=C(Cc1ccccc1)c1ccc(Cl)cc1` the growth was 91.1% (inactive). With `CCOC(=O)c1cnc2ccc(OC)cc2c1Nc1cccc(S(=O)(=O)NC)c1` the growth was 98% (inactive). For `COc1cc(-c2nc3ccccc3s2)ccc1NC(=O)COc1ccc(Cl)cc1`, the growth was 23% (inactive). With `CCCCNP1(NCCCC)=NP(NCCCC)(NCCCC)=NP(NCCCC)(NCCCC)=NP(NCCCC)(NCCCC)=N1` the growth was -5.86% (active). In the case of `CCOC(=O)CC(=O)c1c(C)cc(C)cc1C`, the growth is reported as 121% (inactive). With `CC(C)Oc1nc2c(c(=O)n(C)c(=O)n2C)n1C` the growth was 90.3% (inactive). For `O=C1/C(=C\c2cn(C(=O)c3ccc(Cl)cc3)c3ccccc23)c2ccccc2N1c1c(Cl)cccc1Cl`, the growth was 92.5% (inactive).
